Screening results (PubChem)
The list is not random: actives were taken first. Their share in the collection is about 2.4%.
A3A deaminase: APOBEC3A ssDNA deaminase inhibitors, primary screen, selectivity assay for APOBEC3G inhibitor project, biochemical, FAM/TAMRA oligo cleavage fluorescence; DNA dC->dU-editing enzyme APOBEC-3A (Homo sapiens), P31941; recombinant A3A, FAM/TAMRA ssDNA deamination fluorescence; inhibition, % at 20 µM; 330,000 tested, 0.41% active;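 active = at least 40% inhibition at 20 µM here, with at most 30% in a related deaminase screen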;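 also: plate controls were A3A with DMSO for no effect and wells lacking A3A enzyme for full effect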
Target sequence (P31941 whole entry, looked up): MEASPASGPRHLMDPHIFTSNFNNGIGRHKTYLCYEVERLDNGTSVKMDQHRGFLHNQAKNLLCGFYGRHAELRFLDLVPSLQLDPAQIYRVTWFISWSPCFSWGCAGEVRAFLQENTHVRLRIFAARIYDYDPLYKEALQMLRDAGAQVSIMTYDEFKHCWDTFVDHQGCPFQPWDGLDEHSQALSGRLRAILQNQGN
APOBEC3G inh: APOBEC3G DNA deaminase inhibitors, primary screen, biochemical, fluorescence, single-stranded DNA substrate, uHTS | DNA dC->dU-editing enzyme APOBEC-3G (Homo sapiens), Q9HC16 | recombinant A3G, ssDNA deamination FAM/TAMRA fluorescence | inhibition, % at 20 µM | 330,000 tested, 0.28% active | AID 493012, 2011;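 active = inhibition of at least 40% at 20 µM, with no more than 30% in the related APOBEC3A deaminase screen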;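 also: plate controls were DMSO wells with A3G for no effect and wells lacking A3G enzyme for full effect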
PfG6PD inh: PfG6PD enzyme inhibitors, primary screen, biochemical, fluorescence intensity, uHTS; glucose-6-phosphate dehydrogenase-6-phosphogluconolactonase (Plasmodium falciparum 3D7); PfGluPho enzyme, NADPH resazurin-diaphorase fluorescence; inhibition, % at 20 µM; 350,000 tested, 0.78% active;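 active = inhibition reaching at least a set limit at 20 µM in the primary screen, cut at about 59% in these data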;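 also: 0% = DMSO wells with substrate and 100% = DMSO wells lacking glucose-6-phosphate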
PfM18AAP inh-1: PfM18AAP inhibitors, malaria aminopeptidase, primary screen, biochemical, QFRET, recombinant enzyme; 290,000 tested, 1.2% active; AID 1822, 2009; H-Glu-NHMec fluorogenic cleavage; M18 aspartyl aminopeptidase (Plasmodium falciparum 3D7); inhibition, % at 7.35 µM;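 active = inhibition above the campaign mean inhibition over all tested compounds plus 3 SD, cut at about 28% in these data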;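 also: 0% = plate median of test compound wells and 100% = 2 mM ZnCl2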
CR mimetic SO: reduction of superoxide in aged yeast, primary screen, HTS. 330,000 tested, 0.18% active. S. cerevisiae aged cells, superoxide DHE fluorescence; stronger effect = lower value. superoxide response (% of plate mean), % at 10 µM;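 active = superoxide response under a set limit, about three screen SD below normal, cut at about 65% in these data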;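 also: yeast aged for seven days with compound at 30 °C before DHE staining; 100% = average MFI of all compound-treated wells on the plate with controls excluded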
PfM18AAP inh-2: PfM18AAP inhibitors, malaria aminopeptidase, confirmation, biochemical, QFRET, recombinant enzyme, triplicate; inhibition, % at 7.35 µM; shares compounds with PfM18AAP inh-1; 2,400 tested, 28% active; H-Glu-NHMec fluorogenic cleavage;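 active = mean inhibition over replicate wells above the hit cutoff set for the earlier primary screen, cut at about 29% in these data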;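 also: 0% = median of test compound wells and 100% = 2 mM ZnCl2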
CTSL1 confirm: cathepsin L1 inhibitors, retest, confirmation, counter-screen for PFM18AAP inhibitor project, biochemical, QFRET, triplicate; 2,400 tested, under 10 active; AID 2178, 2009; shares compounds with PfM18AAP inh-1; inhibition, % at 5.96 µM; purified cathepsin L1, Z-Leu-Arg-MCA fluorescence;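 active = average inhibition across replicates above the hit cutoff set in the earlier primary screen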;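 also: 0% = median of test compound wells and 100% = Z-Phe-Ala-diazomethylketone 1 µM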
The depositor's hits bear a star; x = no result shown.

SMILES | A3A deaminase | APOBEC3G inh | PfG6PD inh | PfM18AAP inh-1 | CR mimetic SO | PfM18AAP inh-2 | CTSL1 confirm
O=C1N(c2ccc(Cl)c(Cl)c2)CN(Cc2ccccc2)CN1n1cnnc1 | 0 | -9 | 2 | 70* | 93 | 55* | 1
COCCNc1ncnc2c1cnn2-c1ccc(Cl)cc1 | -4 | -6 | 5 | -13 | 116 | x | x
O=C(Nc1nc(=O)c2ccccc2s1)c1ccc(F)cc1 | -2 | 2 | 39 | 42* | 89 | -32 | -1
N#Cc1c(-c2ccccc2)cc(-c2ccccc2)nc1SCC(=O)NCC(=O)O | 5 | 3 | -15 | 38* | 100 | -11 | 3
COc1cc2c(c(OC)c1OC)C(c1ccccc1C)CC(=O)O2 (stereo unspecified) | 1 | -1 | 2 | x | 100 | x | x
Cc1cc(C)cc(-n2cc[nH]c2=S)c1 | -7 | 15 | 21 | 12 | 91 | x | x
O=C(CSc1nc2ccccc2c(=O)[nH]1)c1ccc(O)c(O)c1 | 3 | 0 | -9 | 65* | 87 | 68* | 2
O=C1C=C(Nc2cccc(O)c2)CC(c2ccco2)C1 (stereo unspecified) | 3 | 3 | 9 | 44* | 107 | -34 | 2
Cc1cc(C)nc(SCNC(=O)c2ccc(Cl)cc2)n1 | -1 | -2 | 22 | 51* | 98 | -29 | 0
O=C(NNC(=S)NC(=O)c1cccnc1)c1ccc(Cl)cc1 | -3 | 9 | -4 | 39* | 105 | -17 | 3
COc1cccc(/C=C/C(=O)c2c(O)cc(C)oc2=O)c1O | 1 | -1 | 13 | 3 | 98 | x | x
COc1ccc(OC)c(C2NC(=O)c3sc(=S)n(-c4ccccc4)c3N2)c1 (stereo unspecified) | 5 | -4 | 36 | -1 | 104 | x | x
O=C1/C(=C\c2ccc(O)c(O)c2)N=C2CCCCCN12 | 8 | -1 | -11 | 65* | 78 | 56* | 4
COC(=O)C1=C(C)N(CC2CC2)C(=NCc2cccc(C(F)(F)F)c2)N[C@H]1c1ccccc1 | 38 | 19 | 4 | x | 99 | x | x
COc1ccc(CN(C)C[C@H]2OCCCC[C@@H](C)Oc3ccc(NS(C)(=O)=O)cc3C(=O)N([C@H](C)CO)C[C@@H]2C)cc1 | x | x | 6 | x | x | x | x
Cc1cccc(C2NC(=O)c3c(sc(C)c3C)N2)c1O (stereo unspecified) | -5 | -7 | 14 | 52* | 91 | -30 | 2
CCCCCC(=O)NNC(=S)NC(=O)c1cccc([N+](=O)[O-])c1 | -5 | 17 | 30 | 35* | 104 | -6 | 1
NNC(=O)c1cccn(Cc2cccc(C(F)(F)F)c2)c1=O | 5 | 9 | -18 | -2 | 90 | x | x
S=C(Nc1ccc(Br)cc1Cl)Nn1cnnc1 | 0 | 2 | 26 | 77* | 104 | 80* | 2
COc1ccc(C(=O)NC(=S)NNC(=O)c2cnccn2)cc1 | -4 | -7 | -11 | 0 | 75 | x | x
O=[N+]([O-])c1cccnc1N/N=C/c1ccccc1O | -2 | -4 | -2 | 9 | 113 | x | x
Cc1cc(C)n2c(SCC(O)=C(C#N)c3nc4ccccc4[nH]3)nnc2n1 | x | x | -16 | x | x | x | x
NC(=S)N/N=C1\CC(n2nnn(-c3cccc(Cl)c3)c2=S)C2COC1O2 (stereo unspecified) | 1 | 5 | 8 | 13 | 96 | x | x
COc1ccc(C(=O)NNC2=CC(=O)CC(C)(C)C2)cc1OC | 2 | -5 | 2 | 40* | 105 | 4 | -4
Cc1ccc([C@H]2N[C@]3(CCCN(Cc4ccc(Br)cc4)C3=O)[C@H]3C(=O)N(Cc4ccccc4)C(=O)[C@@H]23)cc1 | x | x | 13 | x | x | x | x
COc1ccc(CN2CN(c3ccc(Cl)cc3)C(=O)N(n3cnnc3)C2)cc1 | -2 | -8 | 12 | 51* | 104 | 40* | -2
O=c1[nH]c2ccccc2c(O)c1O | 1 | 32 | 75* | 46* | 91 | 5 | -3
